Test results taken from PubChem BioAssay (Tox21).
Several values for one entry are separate records, joined by “and”; a condition that tells them apart may be missing. Identical values can stand only once. Inconclusive results are not listed. Entries that show only a call come without a potency. A structure can be active in one record and inactive in another. Activity calls are given as the source filed them. Unless noted, calls follow the shape of the full dose curve.

Key:
[1] = Nuclear factor erythroid 2-related factor 2/antioxidant responsive element (Nrf2/ARE) small molecule agonists: qHTS cell viability counter screen in human keratinocytes (AID 1919968; active = well fitted curve in the direction sought with a large enough effect in the repeat runs; an effect the other way counts as inactive or inconclusive; also: nearly all actives have a fitted effect of over 55% in size; also: potency is read from the fitted curve at half-maximal effect)
In short: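 Cells of the KeratinoSens line were plated at 1,500 per well and left for 5 h before compound transfer from DMSO stocks. After a 23 h incubation (37 C, 5% CO2), CellTiter-Fluor was added. Signal was taken as fluorescence intensity 1 h later.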

[2] = Nuclear factor erythroid 2-related factor 2/antioxidant responsive element (Nrf2/ARE) small molecule agonists: luciferase reporter gene qHTS assay in human keratinocytes (AID 1919969); also: nearly all actives have a fitted effect of over 35% in size; also: potency is read from the fitted curve at half-maximal effect
[3] = G protein-coupled receptor (GPCR) small molecule agonists, calcium flux assay: HEK293 wild type cell line counter screen (AID 1920065)
In short: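 Tox21 10K compounds, 15 concentrations each in triplicate, pin-transferred in DMSO onto dye-loaded cells; kinetic read at 480/540 nm for 3 min, 1 s intervals.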

[4] = p53 small molecule agonists, cell-based qHTS assay with human liver microsomes (AID 1963577);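 also: p53 response element beta-lactamase reporter cells with liver microsomes plus NADPH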
In short: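 HLM-supplemented p53RE-bla reporter assay: 16 h compound exposure at 37 C, microsomes and NADPH each 0.5 mg/mL final, read by fluorescence intensity.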

[5] = p53 small molecule agonists, cell-based qHTS assay with rat liver microsomes (AID 1963578)
In short: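 Quantitative HTS of the Tox21 10K library: p53RE-bla cells, rat liver microsomes plus NADPH at 0.5 mg/mL final each, 16 h at 37 C, beta-lactamase fluorescence detection.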

[6] = p53 small molecule agonists, cell-based qHTS assay with human liver microsomes: qHTS cell viability counter screen (AID 1963579); also: nearly all actives have a fitted effect of over 45% in size; also: potency is read from the fitted curve at half-maximal effect
In short: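 Viability of p53RE-bla cells is measured as CellTiter-Glo luminescence following a 16 h, 37 C incubation with compound, liver microsomes from human donors and NADPH.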

[7] = p53 small molecule agonists, cell-based qHTS assay with rat liver microsomes: qHTS cell viability counter screen (AID 1963580); also: nearly all actives have a fitted effect of over 45% in size
In short: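 Cytotoxicity counter screen: intracellular ATP read by CellTiter-Glo luminescence in the p53 reporter wells. HCT-116 p53RE-bla cells were treated for 16 h at 37 C alongside rat liver microsomes and NADPH, each 0.5 mg/mL final.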

[8] = p53 small molecule agonists, cell-based qHTS assay: qHTS cell viability counter screen (AID 1963581); also: nearly all actives have a fitted effect of over 45% in size
In short: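 ATP content measured by luminescence in HCT-116 p53RE-bla cells treated 16 h at 37 C, same wells as the reporter screen.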

[9] = p53 small molecule agonists, cell-based qHTS assay (AID 1963582; active = well fitted activation curve with a large enough effect in the signal ratio in the repeat runs, not every such curve was filed as active; the % refers to the signal ratio)
In short: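 16 h compound exposure (37 C) of p53 response element–bla cells, preceded by 5 h recovery at 37 C/5% CO2; read-out via LiveBLAzer B/G FRET substrate, 2 h RT, fluorescence intensity.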

[10] = target: 5-hydroxytryptamine receptor 2A (Homo sapiens) (UniProt P28223); assay: 5-hydroxytryptamine receptor 2A (HTR2A) small molecule antagonists, cell-based qHTS assay (AID 1963586); also: nearly all actives have a fitted effect of over 45% in size
In short: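 CHO cells stably expressing human HTR2A were plated for 18 h at 37 C, then loaded with calcium dye for 1 h. Compounds were preincubated 5 min at room temperature before DOI (4 nM solution) was added. Kinetic fluorescence was read for 3 min.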

[11] = target: 5-hydroxytryptamine receptor 2A (Homo sapiens) (UniProt P28223); assay: 5-hydroxytryptamine receptor 2A (HTR2A) small molecule agonists, cell-based qHTS assay (AID 1963587); also: nearly all actives have a fitted effect of over 30% in size; also: potency is read from the fitted curve at half-maximal effect
In short: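 Kinetic calcium-flux fluorescence (2 min, 1 sec intervals) after compound addition in agonist mode. HTR2A-CHO cells were cultured 18 h, then dye-loaded 1 h at 37 C.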

[12] = target: Muscarinic acetylcholine receptor M1 (Homo sapiens) (UniProt P11229); assay: Cholinergic receptor muscarinic 1 (CHRM1) small molecule antagonists, cell-based qHTS assay (AID 1963588); also: nearly all actives have a fitted effect of over 40% in size; also: potency is read from the fitted curve at half-maximal effect
In short: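 Compounds were tested at 15 concentrations in three independent runs. Dye-loaded CHRM1-CHO cells were exposed 5 min at room temperature before stimulation by acetylcholine added at 50nM. Intracellular calcium was read kinetically on FDSS for 3 min.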

[13] = target: Muscarinic acetylcholine receptor M1 (Homo sapiens) (UniProt P11229); assay: Cholinergic receptor muscarinic 1 (CHRM1) small molecule agonists, cell-based qHTS assay (AID 1963589); also: nearly all actives have a fitted effect of over 35% in size; also: potency is read from the fitted curve at half-maximal effect
In short: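 Homogeneous fluorescence calcium flux, agonist mode. Human M1-expressing CHO cells; compound dosed at 15 concentrations, three independent runs; signal sampled every 1 sec.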

[14] = cAMP Responsive Elements (CRE) small molecule agonists, cell-based qHTS assay (AID 1963590)
In short: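 HEK 293T cells stably bearing CRE-bla were plated at 2,000 cells per well and rested 18 h. Compounds, positive controls or DMSO were added for 3 h at 37 C. LiveBLAzer B/G substrate was then loaded for 2 h at room temperature.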

[15] = cAMP Responsive Elements (CRE) small molecule antagonists, cell-based qHTS assay (AID 1963591; active = well fitted inhibition curve with a large enough effect in the signal ratio in the repeat runs, not every such curve was filed as active; the % refers to the signal ratio)
In short: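 First, CRE-bla HEK293T cells settled 18 h at 37 C. Next, compound and 0.25 uM final NKH477 were applied for 3 h. Last, LiveBLAzer B/G substrate was loaded for 2 h at room temperature.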

[16] = target: Beta-2 adrenergic receptor (Homo sapiens) (UniProt P07550); assay: Adrenergic beta2 receptor (ADRB2) small molecule antagonists, cell-based qHTS assay (AID 1963592); also: series mostly up to about 92 µM; nearly all actives have a fitted effect of over 50% in size
In short: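 Assay format: CHO-ADRB2 cells, 18-20hr seeding at 37C/5% CO2, then compound plus 1nM isoproterenol agonist mix for 0.5hr RT. Homogeneous time-resolved fluorescence cAMP detection after 1hr, expressed as 665/615 nm ratio.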

[17] = target: D(2) dopamine receptor (Homo sapiens) (UniProt P14416); assay: Dopamine D2 receptor (DRD2) small molecule agonists, cell-based qHTS assay (AID 1963594); also: nearly all actives have a fitted effect of over 35% in size
In short: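 cAMP accumulation in DRD2-HEK293 cells measured by HTRF after 1 h detection; compounds added 10 min before NKH477 (200nM […]) forskolin-analogue stimulation, 30 min at room temperature, with Ro20-1724 present at 0.1 mM final.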

[18] = target: D(2) dopamine receptor (Homo sapiens) (UniProt P14416); assay: Dopamine D2 receptor (DRD2) small molecule antagonists, cell-based qHTS assay (AID 1963595; active = well fitted inhibition curve with a large enough effect in the signal ratio in the repeat runs, with a control signal flat; the % refers to the signal ratio)
In short: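 Cells were plated and grown for 24 h at 37 °C. Ro20-1724 (0.1 mM final) went in first, then compound for 10 min. NKH477 (200 nM) with quinpirole (12 nM) followed for 30 min at RT, then HTRF detection reagents for 1 h.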

[19] = target: Beta-2 adrenergic receptor (Homo sapiens) (UniProt P07550); assay: Adrenergic beta2 receptor (ADRB2) small molecule agonists, cell-based qHTS assay (AID 1963593);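 also: CHO cells stably overexpressing human ADRB2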
In short: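 CHO cells stably over-expressing ADRB2 were plated overnight at 37C, then dosed with compounds plus a stimulation mix containing 100uM IBMX and 25uM Ro-20-1724 for 0.5hr at room temperature. cAMP was measured by HTRF competition, 1hr.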

[20] = target: KiSS-1 receptor (Homo sapiens) (UniProt Q969F8); assay: Human kisspeptin (KISS1R) small molecule agonists, calcium flux assay in KISS1R-HEK293 cells (AID 1920064; active = well fitted curve in the direction sought with a large enough effect in the repeat runs; an effect the other way counts as inactive or inconclusive)
In short: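 Cell line: HEK293, stable human KISS1R. Dye loading 1 h at 37 C after 18 h culture. Read: kinetic fluorescence, 480/540 nm, 3 min at 1 s intervals.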

Chain of D(2) dopamine receptor (Homo sapiens) (P14416 whole entry, looked up): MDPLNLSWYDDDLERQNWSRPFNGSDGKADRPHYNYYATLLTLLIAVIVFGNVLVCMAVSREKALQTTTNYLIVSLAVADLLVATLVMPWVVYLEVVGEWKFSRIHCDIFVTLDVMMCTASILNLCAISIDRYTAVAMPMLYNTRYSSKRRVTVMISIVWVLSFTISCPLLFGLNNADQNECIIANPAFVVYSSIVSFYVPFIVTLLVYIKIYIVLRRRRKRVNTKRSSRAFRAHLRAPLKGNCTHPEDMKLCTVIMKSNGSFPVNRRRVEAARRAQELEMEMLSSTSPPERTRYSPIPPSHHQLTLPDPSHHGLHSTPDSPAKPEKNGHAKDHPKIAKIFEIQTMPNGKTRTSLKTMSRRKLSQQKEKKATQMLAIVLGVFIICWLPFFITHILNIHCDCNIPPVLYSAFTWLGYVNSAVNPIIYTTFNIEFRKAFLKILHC
Chain of KiSS-1 receptor (Homo sapiens) (Q969F8 whole entry, looked up): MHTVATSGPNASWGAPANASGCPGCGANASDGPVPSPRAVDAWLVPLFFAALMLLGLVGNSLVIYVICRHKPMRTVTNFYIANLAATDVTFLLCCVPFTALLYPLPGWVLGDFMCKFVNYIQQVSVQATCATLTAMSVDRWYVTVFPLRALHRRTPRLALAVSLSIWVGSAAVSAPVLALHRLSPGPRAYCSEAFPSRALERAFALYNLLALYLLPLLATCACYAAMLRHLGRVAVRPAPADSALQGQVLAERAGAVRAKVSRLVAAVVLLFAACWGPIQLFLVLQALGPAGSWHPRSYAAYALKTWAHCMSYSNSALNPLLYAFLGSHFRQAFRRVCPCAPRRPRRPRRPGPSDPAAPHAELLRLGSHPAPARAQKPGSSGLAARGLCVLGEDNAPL
Chain of 5-hydroxytryptamine receptor 2A (Homo sapiens) (P28223 whole entry, looked up): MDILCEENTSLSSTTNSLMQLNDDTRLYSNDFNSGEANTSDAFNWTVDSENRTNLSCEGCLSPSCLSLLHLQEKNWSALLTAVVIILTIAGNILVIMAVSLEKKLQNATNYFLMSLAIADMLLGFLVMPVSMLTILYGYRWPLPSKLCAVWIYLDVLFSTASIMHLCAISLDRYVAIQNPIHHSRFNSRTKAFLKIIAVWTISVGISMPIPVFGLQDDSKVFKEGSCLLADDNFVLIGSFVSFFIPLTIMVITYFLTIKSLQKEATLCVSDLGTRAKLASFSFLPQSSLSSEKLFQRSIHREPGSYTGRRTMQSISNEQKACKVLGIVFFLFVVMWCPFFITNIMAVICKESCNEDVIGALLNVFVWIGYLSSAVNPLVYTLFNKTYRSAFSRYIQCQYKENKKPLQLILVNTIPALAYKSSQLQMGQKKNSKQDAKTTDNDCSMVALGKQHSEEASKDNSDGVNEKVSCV
Chain of Muscarinic acetylcholine receptor M1 (Homo sapiens) (P11229 whole entry, looked up): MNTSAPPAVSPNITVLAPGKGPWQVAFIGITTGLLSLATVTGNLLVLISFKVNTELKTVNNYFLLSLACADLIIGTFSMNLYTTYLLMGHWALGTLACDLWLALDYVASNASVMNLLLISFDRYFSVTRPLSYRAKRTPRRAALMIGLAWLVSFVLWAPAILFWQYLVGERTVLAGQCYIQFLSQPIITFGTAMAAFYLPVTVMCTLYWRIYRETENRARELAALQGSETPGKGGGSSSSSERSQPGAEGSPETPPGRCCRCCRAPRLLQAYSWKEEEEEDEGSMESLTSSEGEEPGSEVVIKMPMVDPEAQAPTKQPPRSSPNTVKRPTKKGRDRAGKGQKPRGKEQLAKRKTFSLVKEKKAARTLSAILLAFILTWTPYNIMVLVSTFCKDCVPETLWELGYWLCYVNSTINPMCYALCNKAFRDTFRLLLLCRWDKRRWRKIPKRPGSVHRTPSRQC
Chain of Beta-2 adrenergic receptor (Homo sapiens) (P07550 whole entry, looked up): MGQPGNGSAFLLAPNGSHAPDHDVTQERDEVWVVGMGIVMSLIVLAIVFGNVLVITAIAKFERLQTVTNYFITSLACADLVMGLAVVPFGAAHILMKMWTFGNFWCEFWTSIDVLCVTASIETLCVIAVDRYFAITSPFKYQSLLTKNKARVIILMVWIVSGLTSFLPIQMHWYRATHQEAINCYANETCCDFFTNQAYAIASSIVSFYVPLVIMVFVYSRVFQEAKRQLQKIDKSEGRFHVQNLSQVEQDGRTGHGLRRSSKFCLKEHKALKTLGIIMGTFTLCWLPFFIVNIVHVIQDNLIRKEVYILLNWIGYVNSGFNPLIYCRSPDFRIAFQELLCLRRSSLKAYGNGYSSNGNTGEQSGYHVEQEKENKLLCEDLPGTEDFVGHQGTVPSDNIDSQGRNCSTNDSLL

SMILES	Potency [1]	Potency [2]	Potency [3]	Potency [4]	Potency [5]	Potency [6]	Potency [7]	Potency [8]	Potency [9]	Potency [10]	Potency [11]	Potency [12]	Potency [13]	Potency [14]	Potency [15]	Potency [16]	Potency [17]	Potency [18]	Potency [19]	Potency [20]
CC(C)(C)NC(N)=O	inactive	inactive	inactive	inactive	inactive	inactive	inactive	inactive	inactive	inactive	inactive	inactive	inactive	inactive	inactive	inactive	inactive	inactive		
Cc1ccc(N)cc1[N+](=O)[O-]	inactive	inactive	inactive		inactive	inactive	inactive	inactive	inactive	inactive	inactive	inactive	inactive	inactive	inactive	inactive	inactive	inactive		
C1CCCNCCC1	inactive	inactive	inactive	inactive		inactive	inactive		inactive	inactive	inactive	inactive		inactive	inactive	inactive				
CCCCCCCCCCCCCC	inactive	inactive	inactive		inactive	inactive	inactive		inactive	inactive	inactive	inactive	inactive	inactive	inactive	inactive	inactive	inactive	inactive	
CCC(C)SSC(C)CC (stereo not given)	inactive	inactive	inactive	inactive		inactive	inactive	inactive	inactive		inactive	inactive		inactive	inactive	inactive	inactive	inactive	inactive	
CCC(C(=O)OCCOCCN(CC)CC)c1ccccc1 (stereo not given)	inactive	inactive	inactive	inactive	inactive	inactive	inactive	inactive	inactive	inactive	2.68 µM (active)		inactive	inactive	inactive	inactive	inactive		inactive	
[Cl][In]([Cl])[Cl]	inactive	3.44 µM (active)	inactive	inactive	inactive	inactive	inactive	inactive	inactive	inactive	inactive		inactive	inactive	inactive	inactive	inactive	inactive		
CCC(CO)CO	inactive	inactive	inactive	inactive	inactive	inactive	inactive	inactive	inactive	inactive	inactive	inactive	inactive	inactive	inactive		inactive	inactive		
CC(=O)CCC(C)C	inactive	inactive	inactive	inactive	inactive	inactive	inactive	inactive	inactive		inactive	inactive	inactive	inactive	inactive	inactive	inactive	inactive		
C=CCOc1cc(Cl)ccc1C(=O)NCCN(CC)CC	inactive	inactive	inactive	inactive	inactive	inactive	inactive	inactive	inactive	inactive	inactive	4.6 µM (active)	inactive	inactive	inactive	inactive	inactive			
CC(C)(C)NCCO	inactive	inactive	inactive	inactive	inactive	inactive		inactive	inactive	inactive	inactive	inactive	inactive	inactive	inactive	inactive	inactive	inactive	inactive	
COc1ccc2c(c1)CCCC2=O	inactive	inactive	inactive	inactive	inactive	inactive	inactive	inactive	inactive	inactive	inactive	inactive		inactive	inactive	inactive	inactive		inactive	
CCCCCC(=O)O[C@]1(C(C)=O)CC[C@H]2[C@@H]3CCC4=CC(=O)CC[C@]4(C)[C@H]3CC[C@@]21C	30.4 µM (active)	inactive	inactive	inactive	inactive	20.3 µM (active) and inactive	inactive	inactive		inactive	inactive	inactive	inactive			inactive	inactive	inactive	inactive	
CCCCC(C)C(=O)O (stereo not given)	inactive	inactive	inactive	inactive	inactive	inactive	inactive			inactive	inactive	inactive	inactive	inactive	inactive	inactive	inactive	inactive		
CCOc1ccccc1OCC	inactive	inactive	inactive	inactive	inactive	inactive	inactive		inactive	inactive	inactive	inactive	inactive	inactive	inactive	inactive	inactive	inactive	inactive	
NS(=O)(=O)c1ccccc1Cl	inactive	inactive	inactive	inactive	inactive	inactive	inactive		inactive	inactive	inactive	inactive	inactive	inactive		inactive	inactive	inactive		

SMILES	Potency [1]	Potency [2]	Potency [3]	Potency [4]	Potency [5]	Potency [6]	Potency [7]	Potency [8]	Potency [9]	Potency [10]	Potency [11]	Potency [12]	Potency [13]	Potency [14]	Potency [15]	Potency [16]	Potency [17]	Potency [18]	Potency [19]	Potency [20]
c1ccsc1	inactive	inactive	inactive	inactive	inactive	inactive	inactive	inactive	inactive	inactive	inactive		inactive	inactive		inactive	inactive	inactive		
Cc1ccccc1C(=O)N1CC/C(=N\OS(=O)(=O)O)c2ccc(Cl)cc21	inactive	inactive	inactive		inactive	inactive	inactive	inactive	inactive	inactive	inactive	inactive		inactive		inactive	inactive	inactive	inactive	
Cc1c(C(=O)c2c[nH]n(C)c2=O)ccc(S(C)(=O)=O)c1C1=NOCC1	inactive	inactive		inactive		inactive	inactive	inactive	inactive	inactive	inactive			inactive	inactive		inactive	inactive	inactive	
COc1cccc(Br)c1	inactive	inactive	inactive	inactive	inactive	inactive	inactive	inactive	inactive	inactive	inactive	inactive	inactive	inactive	inactive	inactive	inactive		inactive	inactive
CC(=O)Nc1ccc(C)cc1	inactive	inactive	inactive	inactive	inactive	inactive	inactive	inactive	inactive	inactive	inactive	inactive	inactive	inactive	inactive	inactive	inactive	inactive		inactive
CCCCCCC(C)(C)C(=O)O	inactive	inactive			inactive	inactive	inactive		inactive	inactive	inactive	inactive	inactive	inactive	inactive	inactive	inactive	inactive	inactive	
Nc1ccc(N)c(Cl)c1	inactive	54.4 µM (active) and 27.3 µM (active)	inactive	inactive	inactive	inactive	inactive	inactive	inactive	inactive	inactive and 21.9 µM (active)	inactive	inactive and 43.6 µM (active)							inactive
COc1cccc(OC)c1C(=O)N[C@@H]1C(=O)N2[C@@H]1SC(C)(C)[C@@H]2C(=O)O	inactive	inactive	inactive	inactive	inactive	inactive	inactive	inactive	inactive	inactive	inactive	inactive			inactive	inactive		inactive	inactive	inactive
O=[N+]([O-])c1ccc(/C=C/c2ccc([N+](=O)[O-])cc2S(=O)(=O)O)c(S(=O)(=O)O)c1	inactive	inactive	inactive			inactive	inactive	inactive		inactive		inactive	inactive	inactive	inactive	inactive	inactive	inactive		
Cn1ccnc1	inactive	inactive	inactive	inactive	inactive	inactive	inactive	inactive	inactive	inactive	inactive	inactive	inactive	inactive	inactive	inactive	inactive	inactive		inactive
CC(C)C(=O)C(C)C	inactive	inactive	inactive	inactive	inactive	inactive	inactive	inactive	inactive	inactive	inactive	inactive	inactive	inactive		inactive	inactive	inactive	inactive	inactive
Cn1cnc2c1c(=O)[nH]c(=O)n2C	inactive	inactive	inactive			inactive	inactive	inactive		inactive	inactive	inactive	inactive	inactive	inactive	inactive		inactive	inactive	
CC(=O)CC(=O)Nc1ccccc1C	inactive	inactive	inactive	inactive	inactive	inactive	inactive	inactive	inactive	inactive		inactive	inactive	inactive	inactive	inactive	inactive	inactive	inactive	inactive
COc1ccc(NC(C)=O)cc1	inactive	inactive	inactive	inactive	inactive	inactive	inactive	inactive	inactive	inactive	inactive	inactive	inactive	inactive	inactive	inactive	inactive	inactive	inactive	inactive
O=C(O)CNc1ccccc1	inactive	inactive		inactive	inactive	inactive	inactive	inactive		inactive	inactive	inactive	inactive	inactive	inactive	inactive	inactive	inactive	inactive	
CNCCCC12CCC(c3ccccc31)c1ccccc12	54.5 µM (active)	inactive	inactive	inactive	inactive	inactive	inactive	inactive	inactive					inactive	inactive		inactive	inactive		inactive
